Data: PubChem BioAssay AID1529 (NMMLSC, 2009)
Screen size: about 290,000 compounds; about 4,200 (1.4%) were called active. The entries come from a sample that favours actives as a whole. A number with no mark means an inactive call.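 Rule for the calls: active = binding response more than 3 SD above or below the average of its plate-row segment, actives on both sides; inconclusive = wells at one plate position flagged as instrument error; inactive = the rest.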

Target: Mitogen-activated protein kinase kinase kinase 3 (Homo sapiens) (UniProt Q99759)
Sequence (Q99759 whole entry, looked up): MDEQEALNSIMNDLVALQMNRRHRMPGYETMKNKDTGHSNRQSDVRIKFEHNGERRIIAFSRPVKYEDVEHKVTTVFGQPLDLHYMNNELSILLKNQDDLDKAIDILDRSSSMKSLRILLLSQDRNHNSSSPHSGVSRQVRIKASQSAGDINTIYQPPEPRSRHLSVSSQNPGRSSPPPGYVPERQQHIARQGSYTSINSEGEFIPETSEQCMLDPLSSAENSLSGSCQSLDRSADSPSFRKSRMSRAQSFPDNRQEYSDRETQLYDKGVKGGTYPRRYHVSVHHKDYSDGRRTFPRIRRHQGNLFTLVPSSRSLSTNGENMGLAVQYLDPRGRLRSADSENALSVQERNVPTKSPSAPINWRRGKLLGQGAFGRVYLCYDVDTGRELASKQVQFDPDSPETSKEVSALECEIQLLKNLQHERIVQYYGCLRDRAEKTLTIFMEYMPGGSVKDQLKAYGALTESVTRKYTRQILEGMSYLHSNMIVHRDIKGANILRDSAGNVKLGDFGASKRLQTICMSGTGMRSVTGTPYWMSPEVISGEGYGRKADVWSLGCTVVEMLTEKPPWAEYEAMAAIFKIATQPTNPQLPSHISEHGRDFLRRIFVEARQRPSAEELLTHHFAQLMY
Assay: compounds raising or lowering MEK5 association with MEKK3 PB1 – biochemical, wildtype MEKK3, multiplex bead flow cytometry, Alexa488-MEK5, primary screen (AID 1529);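 note: Alexa488 bead fluorescence after subtracting the streptavidin-only scavenger bead signal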
Settings: bead-based flow cytometry, Alexa488-MEK5 binding to MEKK3; at 10 µM; actives lie on both sides; 0 = blocked by unlabeled MEK5, 100 = vehicle

SMILES | binding response (% of control)
O=C(CC(c1ccccc1)c1ccccc1)NCC(O)c1ccc([N+](=O)[O-])cc1 (stereo unspecified) | 101%
O=C1CC(N2CCN(c3ccc(F)cc3)CC2)C(=O)N1c1ccccc1 (stereo unspecified) | 100%
CCOC(=O)CNC(=O)CSc1ncccc1-c1nc2ccccc2[nH]1 | 108%
C/C=C/c1ccc(OCCCCN2CCC(C)CC2)c(OC)c1 | 69% [inhibitor] (active)
O=C(Nc1ccc(C(=O)O)cc1)/C(=C/c1ccc([N+](=O)[O-])cc1)NC(=O)c1ccccc1 | 97%
CCOC(=O)c1c(Cc2ccc(Cl)cc2)c[nH]c1C | 136% (active)
C=CCOc1ccc(/C=C2/C(=O)ON=C2C)cc1OCC | 104%
CCCCN1C(=O)/C(=C(/C#N)C(N)=O)c2ccccc21 | 146% (active)
Cc1cc(=O)n2nc(N3CCCC(C(=O)NCc4ccc(Cl)cc4)C3)sc2n1 (stereo unspecified) | 99%
C=C(C)C1CC=C(C)/C(=N\NC(=O)CNc2ccccc2OC)C1 (stereo unspecified) | 128% (active)
O=C(NNc1c2ccccc2nc2ccccc12)c1cc2ccccc2cc1O | 69% [inhibitor] (active)
CCOC(=O)N1CCN(C(=O)CNC(=O)Cc2ccc(Cl)cc2)CC1 | 99%
CCOc1ccc(Nc2nc(Cl)nc(N3CCN(c4ccc(OC)cc4)CC3)n2)cc1 | 103%
Cc1ccc(CN(CC(=O)NC2CCCCC2)C(=O)c2csnn2)cc1 | 103%
Cc1ccc2nc(Nc3ncc4c(n3)CC(C)(C)CC4=O)nc(C)c2c1 | 102%
COc1ccc(/C=C/c2c(-c3cccc(C)c3)oc3ccc(-c4ccc5c(c4)OCO5)cc23)cc1 | 94%
COC(C[C@@H]1O[C@@H]1C(=O)[C@@H](C)OCc1ccccc1)OC | 102%
O=C(Nc1ccccc1N1CCN(C(=O)c2ccccc2)CC1)c1ccco1 | 100%
COC(=O)C1=CN(Cc2ccc(OC)cc2)C=C(C(=O)OC)C1c1ccc(O)c(OC)c1 | 104%
COCc1ccc(C(=O)NC2CC(C)(C)Cc3c2cnn3-c2ccc(C)cc2)o1 (stereo unspecified) | 97%
N#C/C(=C\c1ccccc1C(F)(F)F)C(=O)Nc1ccccc1F | 97%
COc1ccc(CNC(=O)[C@@H]2CC=C[C@@H]3CCN(C4CC4)C(=O)[C@@H]32)cc1 | 101%
Cc1ccc(NC(=O)CN2CCC(C(N)=O)CC2)cc1[N+](=O)[O-] | 98%
CCOC(=O)/C=C/c1ccc(C(F)(F)F)cc1S(=O)(=O)NC(C)(C)C | 100%

SMILES | binding response (% of control)
CCNC(=O)c1cnn(-c2ccccc2)c1-c1ccccc1 | 103%
O=C(Cn1cc(C(=O)C2CC2)c2ccccc21)Nc1ccccc1Cl | 99%
CCCOc1ccc(Cl)cc1Nc1nc(NCCO)nc(N2CCCC2)n1 | 108%
COc1ccc(C(=O)NCc2nnc(SCC(=O)NC3=NCCS3)n2C)cc1 | 71% [inhibitor] (active)
COCCNC(=O)c1ccccc1NS(=O)(=O)c1ccc(C)c([N+](=O)[O-])c1 | 101%
Cc1ccc(S(=O)(=O)N[C@@H](Cc2ccccc2)C(=O)N2CCC(C(=O)N[C@H](C(=O)O)C(C)O)CC2)cc1 (stereo partly specified) | 107%
Cc1ccccc1OCC(=O)Nc1ccc(N2CCN(C(=O)C(C)C)CC2)c(Cl)c1 | 122% (active)
CCOC(=O)C(NS(=O)(=O)c1ccc(C)cc1)(C(F)(F)F)P(=O)(OCC(C)C)OCC(C)C (stereo unspecified) | 140% (active)
Cc1ccc(OCC(=O)NCCCNC(=O)c2cccnc2)cc1C | 99%
Cc1[nH]c2ccc(C(=O)N3CCN(C)CC3)cc2c1C | 99%
O=C(c1cnn(-c2ccc(Cl)cc2)c1)c1ccccc1O | 129% (active)
CC1CN(CC(=O)NC(C)c2ccccc2)CC(C)O1 (stereo unspecified) | 101%
CCOC(=O)N1CCN(CCC(=O)Nc2cc(OC)ccc2OC)CC1 | 96%
Cc1ccc(OC(=O)CCC(=O)Nc2ccc(Br)cc2)cc1 | 94%
O=C(Nc1c2c(nn1-c1cccc(Cl)c1)CS(=O)(=O)C2)c1cccs1 | 82%
CCOc1ccc(C(=O)Nc2cc(OC)ccc2OC)cc1 | 97%
CCC(CC)c1nnc(NC(=O)C2CCN(C(=O)c3ccco3)CC2)s1 | 102%
OCCNc1nc(Nc2ccc(Cl)c(Cl)c2)nc2ccccc12 | 111%
Cc1[nH][nH]c(=O)c1C(c1ccc(-c2ccc(Cl)cc2)o1)c1c(C)[nH][nH]c1=O | 95%
COc1ccc(C(=O)Cc2cnn(-c3ccccc3)c2)c(O)c1 | 101%
CC(O)c1cccc(NC(=O)Cc2cccc3ccccc23)c1 (stereo unspecified) | 102%
Cc1cc(=O)oc2cc(OC(C)C(=O)NCCc3ccc(S(N)(=O)=O)cc3)ccc12 (stereo unspecified) | 100%
COc1cccc(OC)c1C(=O)Nc1ccc(Cc2ccncc2)cc1 | 147% (active)
COc1cccc(/C=N\NC(=O)C2=NNC(=O)C2C)c1O (stereo unspecified) | 128% (active)

SMILES | binding response (% of control)
CCN1C(=O)N[C@@H](CCc2ccccc2)C(C(=O)OC)=C1C | 101%
CCOC(=O)N1CCN(C(=O)Cn2cnc3ccccc3c2=O)CC1 | 99%
COc1cccc(CNS(=O)(=O)c2ccc3c(c2)N(C(C)=O)CCS3)c1 | 93%
COc1ccccc1N=C(C)C1=C(O)COC1=O | 81% [inhibitor] (active)
Cc1cc(=O)oc2c3c(cc(OCC(=O)N[C@H](C(=O)O)c4ccccc4)c12)OC(C)(C)CC3 | 97%
Cc1[nH]c2ccccc2c1C(=O)COC(=O)c1c(-c2ccccc2)noc1C | 108%
Cc1ccccc1-n1c(C)cc(/C=C2\NC(=O)NC2=O)c1C | 57%
CCOC(=O)CCc1c(C)c(C#N)c2[nH]c3ccccc3n2c1=O | 109%
Cc1cc2cc(CNC(=O)c3cccs3)ccc2[nH]1 | 73% [inhibitor] (active)
Cc1cccc(OCCC(=O)Nc2ccccc2C(N)=O)c1 | 104%
CC(=O)N(C)c1ccc(NC(=O)Nc2cccc3ccccc23)cc1 | 103%
O=C(c1cccc([N+](=O)[O-])c1)N1CCN(C(=O)c2ccco2)CC1 | 100%
CC(=O)O[C@H]1c2ccccc2-c2ccccc2[C@@H]1OC(C)=O | 104%
CN(Cc1ccccc1)C(=O)c1ccc(COc2ccccc2)cc1 | 109%
COc1ccccc1N1CCN(C(=O)c2ccc(S(=O)(=O)N3CCCCC3)cc2)CC1 | 102%
Nc1nc(SCc2cccc(Br)c2)n[nH]1 | 105%
COc1ccc(N2CCN(Cc3nnc(-c4ccccc4)o3)CC2)cc1 | 139% (active)
O=C(CSc1nc(-c2ccccc2)cs1)Nc1cccc([N+](=O)[O-])c1 | 103%
CC1=C(N2CCN(c3ncccn3)CC2)CCC1=O | 103%
Cc1no[n+]([O-])c1COc1ccccc1/C=C1\NC(=S)NC1=O | 126% (active)
CCOCCCNC(=O)c1ccc(CS(=O)(=O)c2cccc(C(F)(F)F)c2)o1 | 101%
COC(=O)c1sc(C(F)(F)F)c(-c2ccccc2)c1S(=O)(=O)N(C)C | 106%
COc1ccc(CNc2ncnc3ccccc23)cc1 | 100%
Cc1onc(-c2ccccc2Cl)c1C(=O)NCCn1ccc2ccccc21 | 98%

SMILES | binding response (% of control)
CC(C)c1ccc(C(=O)NCCCc2ccccc2)cc1 | 2% [inhibitor] (active)
Cc1ccc2c(C)c(C(=O)N3CCN(c4ccncc4)CC3)oc2c1C | 106%
C/C=C/c1ccc(OCCOc2ccc(C=O)cc2OC)c(OC)c1 | 100%
COc1cccc(CNC(=O)CCC2CCCN(C(=O)c3ccc(F)c(Cl)c3)C2)c1 (stereo unspecified) | 99%
O=C(O)CSc1nnc(-c2ccc3c(c2)OCO3)n1-c1ccccc1 | 103%
O=C(CCCCCn1c(=S)[nH]c2ccsc2c1=O)NC1CCCCC1 | 102%
CCN1CCN(c2nc(Nc3cc(OC)ccc3OC)nc(Nc3cc(OC)ccc3OC)n2)CC1 | 37% [inhibitor] (active)
Cc1onc(-c2ccccc2)c1C(=O)NNC(=S)NC(=O)c1ccc(F)cc1 | 98%
CC(c1cccnc1)N(CCN(C)C)C(=O)Nc1ccc(Cl)c(Cl)c1 (stereo unspecified) | 96%
Cc1c(S(=O)(=O)NCc2ccccc2)c(=O)n(C)c(=O)n1C | 131% (active)
CCC(=C/c1sc2ccc3ccccc3c2[n+]1C)/C=C1\Sc2ccc3ccccc3c2N1C | 23% [inhibitor] (active)
CCN1CCN(CCCCOc2ccccc2F)CC1 | 100%
COC(=O)c1ccc(NC(=O)CSc2nnc(CNc3ccc(OC)cc3)n2C)cc1 | 106%
COc1ccccc1NC(=S)N1CCN(C(c2ccccc2)c2ccccc2)CC1 | 102%
Cc1nc2cc(S(=O)(=O)C(F)(F)F)ccc2s1 | 129% (active)
C#CC(C)(C)NC(=O)CSc1nc2c(c(=O)n(C)c(=O)n2C)n1CCCC | 108%
CC(C)(C)NC(=O)c1cccc(NC(=O)Cc2ccc(Br)cc2)c1 | 163% (active)
COc1ccc(Cc2nc3ccc(C(=O)N4CCC(N(C)C)C4)cc3o2)cc1 (stereo unspecified) | 97%
COC(=O)c1c(NC(=O)CCCC(=O)O)sc2c1CCCCC2 | 99%
COC(=O)c1ccc(NC(=O)c2cc3c(CO)cnc(C)c3oc2=Nc2cccc(C(N)=O)c2)cc1 | 102%
C=CCn1c(=S)sc2c(=O)[nH]c(C)nc21 | 131% (active)
CC(=O)c1ccc(NC(=S)NC(=O)CC(C)C)cc1 | 104%
CCOc1ccc(N(CC(=O)Nc2ccccc2F)S(=O)(=O)c2c(C)[nH]c(=O)[nH]c2=O)cc1 | 101%
O=[N+]([O-])c1ccccc1NCc1ccccc1Cl | 66%
